Laboratory results taken from PubChem BioAssay (NCI).
Several values for one entry are separate records, joined by “and”; a condition that tells them apart may be missing. Equal entries are not always repeated. This is part of a sample that, as a whole, favours compounds with a hit. Of some 83,000 tested, about 20% had one in any assay.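 Assay: single dose, 48 h. Readout: percent growth (0 = no net growth; negative = cell death). Active: <10.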 Values without a mark were called inactive. Activity calls are given as the source filed them.

Legend:
Test in all cases: NCI-60 one-dose screen, 48 h (100 = growth as untreated, 0 = no growth, -100 = all killed)
Conditions in all cases: 10 µM unless noted
T-47D breast = system: T-47D breast
BT-549 breast = system: BT-549 breast
MDA-MB-435 melanoma = system: MDA-MB-435 melanoma
MCF7 breast = system: MCF7 breast
HCT-116 colon = system: HCT-116 colon
HCC-2998 colon = system: HCC-2998 colon
KM12 colon = system: KM12 colon
SW-620 colon = system: SW-620 colon

| SMILES | growth (T-47D breast) | growth (BT-549 breast) | growth (MDA-MB-435 melanoma) | growth (MCF7 breast) | growth (HCT-116 colon) | growth (HCC-2998 colon) | growth (KM12 colon) | growth (SW-620 colon) |
| --- | --- | --- | --- | --- | --- | --- | --- | --- |
| CC(O)CCNC(c1ccccc1)C(O)c1ccccc1 (stereo unspecified) | 99.2% | 110% | 112% | 99.9% | 100% | 111% | 114% | – |
| NC(=O)Cc1nc(O)cc(=O)[nH]1 | 88.5% | 109% | 106% | 95.5% | 110% | 100% | 106% | 104% |
| Nc1ccc2ccc(NS(=O)(=O)N3CCCCC3)cc2c1 | 46.8% | 29% | -14.7% (active) | 17.8% | 9.95% (active) | -3.22% (active) | 15% | 27.9% |
| CCOP(C)(=O)/C(Cc1ccc(OC)c(OC)c1)=N\O (stereo unspecified) | 115% | 115% | 104% | 104% | 103% | 98.5% | 101% | 99.2% |
| Cc1c(Cl)c(C)c(Cc2c(C)c(Cl)c(C)c(Cl)c2O)c(O)c1Cl | 1.53% (active) | 22.6% | – | 1.6% (active) | 3.19% (active) | 25.7% | 15.7% | 17.1% |
| CS(=O)(=O)OCC1NC(=O)C(COS(C)(=O)=O)NC1=O (stereo unspecified) | 104% and 105% | 78.1% and 30.1% | – | 93% and 85% | 93.7% and 93.8% | 89.7% and 103% | 104% and 83.9% | – |
| Clc1ccc2sc(-c3ccccc3)nc2c1 | 56.8% | – | 95.4% | 61.2% | 94.9% | 103% | 104% | 72.2% |
| CCC(=O)Oc1ccc(OCc2ccccc2)cc1 | 113% and 89.5% | 73.4% | – | 91.4% and 88.5% | 99.7% and 102% | 84.4% and 87.7% | 86.5% and 89.6% | 90.2% and 79.7% |
| O=C1c2ccccc2C(c2ccccc2)C1c1ccccc1 (stereo unspecified) | 82.9% | 131% | – | 69.3% | 79.3% | 95.4% | 95.1% | – |
| CCOC(C)=N | 103% | 108% | 118% | 104% | 95.1% | 103% | 111% | – |
| O=[N+]([O-])c1cccc(N=Cc2ccccc2)c1 | 103% | 101% | – | 102% | 103% | 103% | 112% | 117% |
| CCCCNC(=O)c1ccccc1C | 96.9% | 94.1% | – | 89.8% | 90.2% | 88.3% | 101% | – |
| COc1ccc(COC=O)cc1 | 91.2% | 110% | – | 99.3% | 99.1% | 94.3% | 103% | 108% |
| COc1ccc(CCNC(=S)NN)cc1OC | 98.8% | 118% | – | 93.9% | 84.2% | 88.8% | 94.2% | 99% |
| Cc1cnc(N)s1 | 90.2% | 100% | – | 95.4% | 95.8% | 92% | 103% | – |
| COCCNC(C)=O | 89.5% | 106% | – | 94.1% | 105% | 118% | 103% | 105% |

| SMILES | growth (T-47D breast) | growth (BT-549 breast) | growth (MDA-MB-435 melanoma) | growth (MCF7 breast) | growth (HCT-116 colon) | growth (HCC-2998 colon) | growth (KM12 colon) | growth (SW-620 colon) |
| --- | --- | --- | --- | --- | --- | --- | --- | --- |
| CCCCCCC(C)CC1=C(O)c2ccccc2C(=O)C1=O (stereo unspecified) | 72.9% | 49% | – | 25.9% | 23.6% | 54.9% | 41.2% | 35.4% |
| CCN(CC)CCNC(=O)c1ccc(NCN2C(=O)NC(c3ccccc3)(c3ccccc3)C2=O)cc1 | 117% and 95.2% | 107% and 120% | – | 98.4% and 94.6% | 104% and 95.1% | 102% and 125% | 106% and 101% | 105% and 106% |
| CCOC(=O)c1ccc(C(=N)N)cc1 | 105% | 119% | 109% | 95.3% | 106% | 103% | 109% | – |
| O=C1C=CC(n2cc(F)c(=O)[nH]c2=O)O1 (stereo unspecified) | 65.5% | 43% | – | 30.1% | 40% | 22.3% | 51.6% | 79.7% |
| CCCCC/C(C)=N\NC(N)=S | 33.6% | 96.7% | – | 19.6% | 11.7% | 97.8% | 93.5% | 67.5% |
| CC(C)(C)OC(=O)CC1(O)CCCCC1 | 99.8% | 110% | – | 101% | 102% | 106% | 107% | – |
| COc1ccc(CCl)c(C)c1OC | 102% | 105% | – | 103% | 99.6% | 100% | 101% | 101% |
| CCCCCCCCCCCCCCCCC(=O)O | 104% | 112% | 109% | 93.9% | 101% | 96.8% | 105% | – |
| O=C(NC(=O)c1ccc(F)c(Cl)c1)NC1CC1 | 91.8% | 107% and 109% | – | 100% and 89.6% | 104% and 105% | 96.2% and 106% | 105% and 101% | 104% and 100% |
| O=C1c2cccnc2-c2ncccc21 | 98.9% [100 µM] | 104% [100 µM] | – | 109% [100 µM] | 107% [100 µM] | 112% [100 µM] | 103% [100 µM] | 109% [100 µM] |
| CC1(C)OC(=O)C(=Cc2ccc(C#N)cc2)C(=O)O1 | 86.4% and 102% | 109% and 103% | – | 104% and 95.6% | 96.5% and 108% | 112% and 105% | 105% and 115% | – |
| OCc1ccccc1F | 95.9% | 82.4% | – | 72.2% | 58.2% | 93.2% | 107% | 58% |
| CN(C)C(=N)N=C(N)N | 90.5% and 102% | 80.2% and 156% | – | 96.7% and 146% | 108% and 98.3% | 115% | 100% and 108% | 108% and 105% |
| CCOC(=O)c1ccncc1 | 95% | 109% | 107% | 97.9% | 107% | 105% | 105% | – |
| O=C(c1ccncc1)c1c(Cc2ccccc2)ccc2ccccc12 | 113% | -7.98% (active) | – | 101% | 82% | 37.3% | 102% | 90.4% |
| Cc1cc2nc3ccc(=[N+](C)C)cc-3sc2cc1N | -25.1% (active) and 1.21% (active) | – | -68.9% (active) and -41.4% (active) | -3.34% (active) and -28.7% (active) | -22.8% (active) and 4.49% (active) | 18.8% | 5.96% (active) and -2.21% (active) | -19.7% (active) and -9.28% (active) |
